Compound activity from PubChem BioAssay.
Rab9 prom act – Rab9 promoter activation; Huh7 Rab9 promoter-luciferase reporter, luminescence, 24 h; Potency, µM (doses to about 9.22 µM), for the others: at the top dose activation, negative = inhibition, hits mostly activators; 2.8% of 320,000 active; AID 485297; also: % of control where 0% means no effect; nearly all actives have a fitted effect of over 60% in size
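Rab9 promoter-driven luciferase in stably transfected Huh7 cells; 1500 cells/well rested 2 h, exposed to compound in DMSO for 24 h at 37 °C, 5% CO2. Luminescence read 10 min after adding luciferase reagent at ambient temperature.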
NPC1 promoter act – activates the NPC1 promoter; Huh7 NPC1 promoter luciferase reporter, 24 h; Potency, µM (top dose mostly 9.22 µM), for the others: top-dose activation, most hits filed as activators; 2.4% of 320,000 active; also: % of control where 0% means no effect; nearly all actives have a fitted effect of over 60% in size
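Stably transfected Huh7 (NPC1 promoter→luciferase), 1500 cells/well in Opti-MEM + 10% FBS, 2 h settle, then compound 24 h at 37 °C. Luminescence after 10 min with Amplite reagent.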
ELG1 repair inh – inhibitors of ELG1-dependent DNA repair in HEK293T cells; HEK293T ELG1-luciferase reporter, luminescence, 16 h; DNA damage induced by 5-fluorouridine; Potency, µM (titrated, usually from 46.1 µM), inactives show top-dose activity change, negative = inhibition, most hits filed as inhibitors; 2.3% of 330,000 active; also: % is scaled to controls: 0 for no effect and ±100 for the full control effect; nearly all actives have a fitted effect of over 55% in size
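HEK293T cells expressing luciferase-tagged ELG1 (2,000/well) received 5-Fluorouridine plus compound or DMSO for 16 hr at 37 °C. Luciferase was read by ONE-Glo luminescence after 30 min at room temperature.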
FLuc counter – counter-screen for miR-21 project: firefly luciferase inhibitors or activators. P08659. purified FLuc, Km substrates, luminescence inhibition. Potency, µM (highest dose often 57.5 µM), without a hit: at the top dose activity change, negative = inhibition, hits mostly inhibitors. 6.9% of 360,000 active. AID 588342;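 also: plate controls were vehicle for no effect and reference inhibitor for full effect; nearly all actives have a fitted effect of over 55% in size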
Target sequence (P08659 whole entry, looked up): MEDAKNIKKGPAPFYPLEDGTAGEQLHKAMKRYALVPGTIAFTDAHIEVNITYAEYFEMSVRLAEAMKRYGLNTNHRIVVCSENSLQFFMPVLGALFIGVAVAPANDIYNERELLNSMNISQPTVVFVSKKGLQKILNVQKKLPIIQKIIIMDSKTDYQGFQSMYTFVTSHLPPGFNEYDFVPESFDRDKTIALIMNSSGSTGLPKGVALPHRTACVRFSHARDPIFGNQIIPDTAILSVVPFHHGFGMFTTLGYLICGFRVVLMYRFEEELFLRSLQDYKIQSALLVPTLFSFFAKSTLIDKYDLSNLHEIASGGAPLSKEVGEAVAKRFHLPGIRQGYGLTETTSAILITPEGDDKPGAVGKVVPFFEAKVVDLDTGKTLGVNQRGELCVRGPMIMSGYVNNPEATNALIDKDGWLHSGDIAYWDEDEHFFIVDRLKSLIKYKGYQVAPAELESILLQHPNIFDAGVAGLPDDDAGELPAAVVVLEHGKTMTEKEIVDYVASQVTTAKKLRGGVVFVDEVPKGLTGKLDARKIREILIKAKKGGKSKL
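Purified P. pyralis luciferase, 10 nM final, with Km-level 10 uM D-luciferin and 10 uM ATP in 50 mM Tris acetate pH 7.5, 10 mM Mg acetate, 0.01% Tween-20, 0.05% BSA; 6-point qHTS titration about 60 µM downward; luminescence read.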
SMN2 splice enh – SMN2 splice variant enhancement. HEK293 SMN2-luciferase splicing reporter, luminescence, 30-36 h. Potency, µM (highest dose often 46.1 µM), inactives show top-dose activity change, positive = activation, usual class: activators. 2.8% of 210,000 active; also: % of control where 0% means no effect; nearly all actives have a fitted effect of over 55% in size
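HEK293 cells carry an SMN2 minigene-luciferase reporter in which exon 7 inclusion puts luciferase in frame. Cells were seeded at 2000 cells/well, attached for 10-12 hours, then exposed to compounds for 30-36 hours at 37C before ONE-Glo luminescence.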
ELG1 genotox – genotoxicity induction in ELG1-luciferase HEK293T cells; AID 504466; Potency, µM (titrated, usually from 46 µM), for the others: at the top dose activity change, positive = activation, usual class: activators; HEK293T ELG1-luciferase reporter, luminescence, 16 h; 1.3% of 330,000 active; also: % of control where 0% means no effect; nearly all actives have a fitted effect of over 60% in size
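Genotoxic stress is detected as increased luminescence from luciferase-tagged ELG1 in HEK293T cells, measured with ONE-Glo after a 16 hr treatment at 37 °C.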
The depositor's hits bear a star; ? = inconclusive; nt = no result shown; [ ] = dose if it differs, or a comment. Sampled rows, rich in hits. Any-hit rate of the full collection: about 9.3%. Calls follow the shape of the dose curve; as a rule, active = well fitted curve in the direction sought with a large enough effect; inconclusive = small, poorly fitted or top-dose-only effect, or another doubt; inactive = no such curve, though single readings can be large; an effect the other way counts as inactive or inconclusive. Potency is read from the fitted curve at half-maximal effect.

SMILES | Rab9 prom act | NPC1 promoter act | ELG1 repair inh | FLuc counter | SMN2 splice enh | ELG1 genotox
COc1ccc(NC(=O)COC(=O)CCCOc2ccc(Cl)cc2Cl)cc1 | -2% | 2% | 15% | ? | 16% | 4%
O=C(/C=C/Nc1ccccc1F)c1ccc(Br)cc1 | 0.79µM* | 0.56µM* | ? | 0.48µM* | 5µM* | 1µM*
Clc1ccc2c(c1)-n1cc(-c3ccccc3)nc1CO2 | nt | nt | nt | 21µM* | ? | nt
O=[N+]([O-])c1cc(S(=O)(=O)N2CCOCC2)ccc1NS(=O)(=O)c1ccccc1 | nt | nt | -6% | nt | nt | -1%
Cc1ccc(CN2CC(C(=O)NCCCSc3ccccc3)CC2=O)cc1 (centres undefined) | 0% | -6% | 3% | 2% | nt | 0%
COc1ccc(Cn2c(CNC(=O)Cc3cccc([N+](=O)[O-])c3)nc3cccnc32)cc1 | nt | nt | nt | -3% | nt | nt
CCCC(=O)N1CCN(c2ccc(NC(=O)c3cccs3)cc2Cl)CC1 | 12% | -6% | 7.3µM* | -16% | -10% | -14%
Cc1ccc2nc(C(Cl)(Cl)Cl)nc(N/N=C/c3ccncc3)c2c1 | -3% | -3% | 9% | -2% | nt | 4%
Fc1ccc(/C=C/c2nnc(-c3cccs3)o2)cc1 | 1.1µM* | 2.2µM* | ? | 2.7µM* | 13µM* | 10µM*
Cc1cc(C)cc(NC(=O)C2CCN(C(=O)c3cccs3)CC2)c1 | -3% | 1% | 6% | -2% | nt | 2%
CN1CCN(C(=O)CCN2C(=O)/C(=C/c3ccccc3Cl)SC2=S)CC1 | -21% | -13% | -4% | ? | nt | 2%
Cc1noc(C)c1S(=O)(=O)Nc1ccc(C(=O)Nc2ccc(C(C)C)cc2)cc1 | nt | nt | nt | ? | -3% | nt
COc1ccc(/C=N/NC(=O)c2cc3c(ccc4ccccc43)o2)cc1OC | -3% | -3% | ? | 11µM* | nt | -4%
COc1cccc(NC(=O)CN(C)C(=O)CNC(=O)c2ccc(Oc3ccccc3)cc2)c1 | ? | 27% | ? | 6µM* | nt | 6%
Cc1ccc(S(=O)(=O)N2CCCC2C(=O)Nc2nc3c(s2)CCCC3)cc1 (centres undefined) | -14% | -2% | -26% | 2% | -63% | ?
COc1ccccc1C(=O)NC1=NC(c2ccc(Br)cc2)CC(=O)N1 (centres undefined) | nt | nt | nt | 4.8µM* | 11µM* | nt
O=C(Nc1nc2ccccc2[nH]1)c1cc(F)cc(F)c1 | 0.63µM* | 1.8µM* | ? | 2.7µM* | nt | ?
CCCNC(=O)C(=O)c1cccn1-c1ccsc1C(=O)OC | 6% | 0% | 8% | 2% | 17% | -1%
CN(C)c1ccc(C(=S)N2CCN(S(=O)(=O)c3ccccc3)CC2)cc1 | -1% | 3% | -3% | -2% | nt | -3%
CCNc1nc(NCC)nc(N/N=C/c2cc(OC)c(OC)c(OC)c2)n1 | 0% | -4% | ? | ? | nt | -6%
COc1ccccc1NC(=O)COc1ccc(-c2nn(C)c(=O)c3ccccc23)cc1 | 4% | 0% | 16µM* | 0% | -14% | -50%
Cc1ccc(F)cc1NC(=O)c1ccc(OCC2CCCO2)cc1 (centres undefined) | nt | nt | ? | nt | nt | 12%
Cc1ccc(-n2nnnc2C(Cl)(Cl)c2nnnn2-c2ccc(C)cc2)cc1 | -8% | -2% | 2% | ? | -14% | -2%
COC(=O)c1c(C)[nH]c(C)c1-c1ccccc1Cl | 1% | -1% | 20% | 11% | -13% | 0%
COc1ccc(C(=O)Nc2ccccc2C(=O)NC(Cc2ccc(O)cc2)C(=O)NNC(=O)c2ccccc2)cc1 (centres undefined) | 0% | -1% | 16µM* | 4.8µM* | 22% | -5%
CCCCCc1nnc(NC(=O)C2COc3ccccc3O2)s1 (centres undefined) | 29% | 21% | ? | ? | -2% | ?
Nc1c(Cl)ncnc1N/N=C/c1ccccn1 | 1% | 0% | ? | ? | -81% | 4.1µM*
CCc1ccccc1NC(=S)NC1CC2CCC(C1)N2Cc1ccco1 (centres undefined) | -1% | 0% | 0% | 0% | 7% | 0%
